According to the supplement of paper PMC10849652:
Of roughly 7,900 targets only a part is listed; those with a hit were picked by preference. About 0.6% of all pairs of compound and target were hits.

How the values were obtained:
Assay in all cases: log2 fold change, soluble protein after heating vs DMSO (PISA); higher = thermal stabilisation; K562 cells, 10 uM, 30 min; active = over 0.2 and 3.5 SD of the protein, either way, in both replicates (recomputed)
[1] = compound: CS(=O)(=O)c1ccc(-c2cnc(N)c(C(=O)Nc3ccccc3)n2)cc1
In short: (§1)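 Soluble protein was defined as the supernatant after 21,000xg for 90 min. It came from K562 cells at 2×10^6 cells/mL given 10 μM compound for 30 min, heated in aliquots for 3 min across 48°C-58°C, pooled, and extracted in PBS with 0.5% NP-40 at 4°C, and was quantified by TMTpro 16plex LC-MS/MS with equalised channel sums. Thermal stability against control samples, from duplicates, is reported as log2 fold change.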

[2] = compound: C[C@@H](Oc1cc(-c2cnn(C3CCNCC3)c2)cnc1N)c1c(Cl)ccc(F)c1Cl [crizotinib]
In short: as §1

[3] = compound: C[C@@H]1COCCN1C2=NC(=NC(=C2)C3(CC3)S(=O)(=O)C)C4=C5C=CNC5=CC=C4
In short: as §1

[4] = compound: C[C@H](C1=CC=C(C=C1)C(=O)NC2=C3C=CNC3=NC=C2)N
In short: as §1

[5] = compound: C[C@H](Nc1ncnc2nc[nH]c12)c1cc2cccc(Cl)c2c(=O)n1-c1ccccc1 [duvelisib]
In short: as §1

[6] = compound: Cc1cc(Nc2cc(CN3CCOCC3)c3nc(C)c(Cc4ccc(Cl)cc4F)n3n2)n[nH]1 [gandotinib]
In short: as §1

[7] = compound: Cc1cc(Nc2cc(N3CCN(C)CC3)nc(Sc3ccc(NC(=O)C4CC4)cc3)n2)n[nH]1 [tozasertib]
In short: as §1

[8] = compound: Cc1cc(SCc2sc(-c3ccc(C(F)(F)F)cc3)nc2C)ccc1OCC(=O)O
In short: as §1

[9] = compound: Cc1ccc(-n2nc(C(C)(C)C)cc2NC(=O)Nc2ccc(OCCN3CCOCC3)c3ccccc23)cc1 [doramapimod]
In short: as §1

[10] = compound: Cc1ccc(C(=O)N(CCCN)[C@@H](c2nc3cc(Cl)ccc3c(=O)n2Cc2ccccc2)C(C)C)cc1 [ispinesib]
In short: as §1

[11] = compound: Cc1ccc(NC(=O)c2ccc(CN3CC[C@H](N(C)C)C3)c(C(F)(F)F)c2)cc1Nc1nccc(-c2cncnc2)n1 [bafetinib]
In short: as §1

[12] = compound: Cc1cccc(CC(=O)N2CCc3c2ccc(-c2cn(C)c4ncnc(N)c24)c3F)n1
In short: as §1

[13] = compound: Cc1cn(-c2cc(NC(=O)c3ccc(C)c(Nc4nccc(-c5cccnc5)n4)c3)cc(C(F)(F)F)c2)cn1 [nilotinib]
In short: as §1

[14] = compound: Cc1nc(Nc2n[nH]c3c2CN(C(=O)N[C@H](CN(C)C)c2ccccc2)C3(C)C)c2sccc2n1
In short: as §1

[15] = compound: Cc1nc(Nc2ncc(C(=O)Nc3c(C)cccc3Cl)s2)cc(N2CCN(CCO)CC2)n1 [dasatinib]
In short: as §1

[16] = compound: Cc1ncc(-c2ccnc(Nc3ccc(S(C)(=O)=O)cc3)n2)n1C(C)C
In short: as §1

[17] = compound: Cn1cc(-c2ccc3c(c2)CCN3C(=O)Cc2cccc(C(F)(F)F)c2)c2c(N)ncnc21
In short: as §1

[18] = compound: Cn1cc(-c2ccc3nnc(C(F)(F)c4ccc5ncccc5c4)n3n2)cn1
In short: as §1

[19] = compound: Cn1cncc1[C@@](N)(c1ccc(Cl)cc1)c1ccc2c(c1)c(-c1cccc(Cl)c1)cc(=O)n2C [tipifarnib]
In short: as §1

[20] = compound: FC(F)(F)c1ccc(/C=C/c2nc(COc3ccc(CCCCn4ccnn4)cc3)co2)cc1 [mubritinib]
In short: as §1

Measured: log2 fold change

PLD3 (UniProt Q8IV08)
UniProt Q8IV08, sequence (Q8IV08 whole entry, looked up): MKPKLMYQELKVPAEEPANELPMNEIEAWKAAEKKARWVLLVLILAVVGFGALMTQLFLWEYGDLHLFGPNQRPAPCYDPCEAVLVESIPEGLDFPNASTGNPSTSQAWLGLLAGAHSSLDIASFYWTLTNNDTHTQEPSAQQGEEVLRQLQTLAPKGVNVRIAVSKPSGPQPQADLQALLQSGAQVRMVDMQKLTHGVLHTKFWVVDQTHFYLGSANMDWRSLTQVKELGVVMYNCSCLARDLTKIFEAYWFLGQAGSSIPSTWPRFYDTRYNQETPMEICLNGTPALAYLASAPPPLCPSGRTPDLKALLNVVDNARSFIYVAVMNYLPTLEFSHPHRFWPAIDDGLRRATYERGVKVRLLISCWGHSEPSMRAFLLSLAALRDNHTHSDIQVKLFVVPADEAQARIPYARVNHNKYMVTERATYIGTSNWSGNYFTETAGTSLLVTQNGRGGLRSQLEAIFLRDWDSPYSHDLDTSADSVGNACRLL
active: [11] -0.308
inactive: [1] -0.034 | [2] -0.158 | [3] 0.005 | [4] -0.03 | [5] -0.012 | [6] 0.006 | [7] -0.009 | [8] -0.023 | [9] 0.001 | [10] -0.132 | [12] -0.007 | [13] -0.043 | [14] 0.064 | [15] -0.024 | [16] -0.03 | [17] -0.007 | [18] 0.013 | [19] -0.01 | [20] 0.035

PRPF38A (UniProt Q8NAV1)
UniProt Q8NAV1, sequence (Q8NAV1 whole entry, looked up): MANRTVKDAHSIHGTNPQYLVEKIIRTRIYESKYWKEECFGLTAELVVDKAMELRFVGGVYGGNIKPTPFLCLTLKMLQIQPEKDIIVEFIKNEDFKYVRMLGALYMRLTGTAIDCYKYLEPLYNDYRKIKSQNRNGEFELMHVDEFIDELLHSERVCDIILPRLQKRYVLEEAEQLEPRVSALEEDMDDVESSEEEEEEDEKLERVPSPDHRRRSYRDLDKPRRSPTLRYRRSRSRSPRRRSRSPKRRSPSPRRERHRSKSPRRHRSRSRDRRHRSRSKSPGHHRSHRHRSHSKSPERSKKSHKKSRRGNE
active: [14] -0.871
inactive: [1] -0.029 | [2] 0.018 | [3] 0.017 | [4] 0.009 | [5] 0.037 | [6] -0.042 | [7] -0.071 | [8] 0.017 | [9] 0.006 | [10] -0.024 | [11] 0.048 | [12] 0.025 | [13] -0.006 | [15] -0.033 | [16] -0.073 | [17] -0.011 | [18] -0.08 | [19] 0.036 | [20] 0.201

PRPF40A (UniProt O75400)
UniProt O75400, sequence (O75400 whole entry, looked up): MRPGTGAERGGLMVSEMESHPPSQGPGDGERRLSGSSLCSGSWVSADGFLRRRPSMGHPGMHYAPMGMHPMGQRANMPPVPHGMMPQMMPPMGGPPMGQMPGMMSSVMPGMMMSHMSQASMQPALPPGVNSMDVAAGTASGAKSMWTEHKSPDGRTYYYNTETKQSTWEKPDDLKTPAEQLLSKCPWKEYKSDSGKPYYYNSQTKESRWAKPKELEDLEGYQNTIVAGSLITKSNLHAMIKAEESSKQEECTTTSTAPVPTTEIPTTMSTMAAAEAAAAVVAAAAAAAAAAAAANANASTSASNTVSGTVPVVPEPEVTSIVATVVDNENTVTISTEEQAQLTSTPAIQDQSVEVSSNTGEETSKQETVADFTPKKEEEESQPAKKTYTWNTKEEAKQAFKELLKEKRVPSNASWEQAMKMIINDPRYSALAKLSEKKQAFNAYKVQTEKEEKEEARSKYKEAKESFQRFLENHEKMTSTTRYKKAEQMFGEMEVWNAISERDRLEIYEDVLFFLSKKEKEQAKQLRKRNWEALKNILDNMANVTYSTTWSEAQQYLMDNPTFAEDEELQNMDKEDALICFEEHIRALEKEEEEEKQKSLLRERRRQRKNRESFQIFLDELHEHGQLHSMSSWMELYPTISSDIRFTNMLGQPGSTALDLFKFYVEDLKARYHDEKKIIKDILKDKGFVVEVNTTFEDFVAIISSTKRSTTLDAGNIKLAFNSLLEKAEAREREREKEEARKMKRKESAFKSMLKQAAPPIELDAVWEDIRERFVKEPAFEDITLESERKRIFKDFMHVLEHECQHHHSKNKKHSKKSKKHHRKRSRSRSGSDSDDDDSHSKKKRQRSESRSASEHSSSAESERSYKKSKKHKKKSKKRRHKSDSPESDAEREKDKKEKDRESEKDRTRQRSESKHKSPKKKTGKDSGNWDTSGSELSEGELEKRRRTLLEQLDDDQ
inactive: [1] -0.023 | [2] 0.071 | [3] 0.105 | [4] -0.061 | [5] 0.018 | [6] -0.04 | [7] 0.061 | [8] 0.104 | [9] 0.021 | [10] -0.034 | [11] -0.014 | [12] 0.005 | [13] -0.085 | [14] -0.058 | [15] -0.05 | [16] -0.135 | [17] 0.082 | [18] 0.048 | [19] 0.045 | [20] -0.013

PLEKHM2 (UniProt Q8IWE5)
inactive: [1] 0.023 | [2] -0.162 | [3] 0.02 | [4] -0.047 | [5] 0.044 | [6] -0.06 | [7] 0.144 | [8] 0.04 | [9] 0.064 | [10] -0.02 | [11] -0.09 | [12] -0.024 | [13] -0.054 | [14] -0.002 | [15] -0.072 | [16] -0.077 | [17] 0.001 | [18] -0.08 | [19] -0.028 | [20] 0.096

PARP1 (UniProt P09874)
inactive: [1] 0.088 | [2] 0.037 | [3] 0.007 | [4] 0.012 | [5] 0.102 | [6] -0.029 | [7] 0.08 | [8] 0.165 | [9] -0.065 | [10] -0.126 | [11] 0.05 | [12] -0.009 | [13] -0.028 | [14] -0.112 | [15] -0.245 | [16] 0.178 | [17] 0.026 | [18] 0.131 | [19] -0.117 | [20] 0.044

PIK3R1 (UniProt P27986)
UniProt P27986, sequence (P27986 whole entry, looked up): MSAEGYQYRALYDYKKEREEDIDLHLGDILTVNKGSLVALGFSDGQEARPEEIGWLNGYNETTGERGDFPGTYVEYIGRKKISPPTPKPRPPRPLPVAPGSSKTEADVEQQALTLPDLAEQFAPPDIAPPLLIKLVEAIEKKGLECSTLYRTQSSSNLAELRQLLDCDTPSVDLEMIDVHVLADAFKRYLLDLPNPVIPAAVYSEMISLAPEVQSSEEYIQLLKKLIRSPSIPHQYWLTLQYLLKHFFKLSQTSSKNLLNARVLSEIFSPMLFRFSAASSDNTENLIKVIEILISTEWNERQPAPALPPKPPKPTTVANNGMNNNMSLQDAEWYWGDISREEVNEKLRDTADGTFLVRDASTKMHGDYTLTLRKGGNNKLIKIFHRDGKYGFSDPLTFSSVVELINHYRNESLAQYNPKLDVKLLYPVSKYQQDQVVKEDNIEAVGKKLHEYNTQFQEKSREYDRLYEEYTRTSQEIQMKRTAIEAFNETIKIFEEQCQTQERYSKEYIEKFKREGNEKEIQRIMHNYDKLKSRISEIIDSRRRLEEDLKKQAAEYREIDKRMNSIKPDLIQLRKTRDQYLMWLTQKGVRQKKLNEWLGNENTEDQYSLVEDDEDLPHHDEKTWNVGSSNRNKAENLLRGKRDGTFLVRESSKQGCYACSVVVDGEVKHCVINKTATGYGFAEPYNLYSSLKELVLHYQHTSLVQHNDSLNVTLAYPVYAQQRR
inactive: [1] 0.033 | [2] -0.044 | [3] 0.002 | [4] 0.022 | [6] -0.038 | [7] -0.026 | [8] 0.051 | [9] 0.056 | [10] -0.079 | [11] -0.061 | [12] 0.029 | [13] -0.074 | [14] 0.015 | [15] -0.117 | [16] 0.108 | [17] 0.009 | [18] -0.013 | [19] -0.026 | [20] 0.017
active: [5] 0.232

PUM1 isoform 3 (UniProt Q14671)
UniProt Q14671, sequence (Q14671 whole entry, looked up): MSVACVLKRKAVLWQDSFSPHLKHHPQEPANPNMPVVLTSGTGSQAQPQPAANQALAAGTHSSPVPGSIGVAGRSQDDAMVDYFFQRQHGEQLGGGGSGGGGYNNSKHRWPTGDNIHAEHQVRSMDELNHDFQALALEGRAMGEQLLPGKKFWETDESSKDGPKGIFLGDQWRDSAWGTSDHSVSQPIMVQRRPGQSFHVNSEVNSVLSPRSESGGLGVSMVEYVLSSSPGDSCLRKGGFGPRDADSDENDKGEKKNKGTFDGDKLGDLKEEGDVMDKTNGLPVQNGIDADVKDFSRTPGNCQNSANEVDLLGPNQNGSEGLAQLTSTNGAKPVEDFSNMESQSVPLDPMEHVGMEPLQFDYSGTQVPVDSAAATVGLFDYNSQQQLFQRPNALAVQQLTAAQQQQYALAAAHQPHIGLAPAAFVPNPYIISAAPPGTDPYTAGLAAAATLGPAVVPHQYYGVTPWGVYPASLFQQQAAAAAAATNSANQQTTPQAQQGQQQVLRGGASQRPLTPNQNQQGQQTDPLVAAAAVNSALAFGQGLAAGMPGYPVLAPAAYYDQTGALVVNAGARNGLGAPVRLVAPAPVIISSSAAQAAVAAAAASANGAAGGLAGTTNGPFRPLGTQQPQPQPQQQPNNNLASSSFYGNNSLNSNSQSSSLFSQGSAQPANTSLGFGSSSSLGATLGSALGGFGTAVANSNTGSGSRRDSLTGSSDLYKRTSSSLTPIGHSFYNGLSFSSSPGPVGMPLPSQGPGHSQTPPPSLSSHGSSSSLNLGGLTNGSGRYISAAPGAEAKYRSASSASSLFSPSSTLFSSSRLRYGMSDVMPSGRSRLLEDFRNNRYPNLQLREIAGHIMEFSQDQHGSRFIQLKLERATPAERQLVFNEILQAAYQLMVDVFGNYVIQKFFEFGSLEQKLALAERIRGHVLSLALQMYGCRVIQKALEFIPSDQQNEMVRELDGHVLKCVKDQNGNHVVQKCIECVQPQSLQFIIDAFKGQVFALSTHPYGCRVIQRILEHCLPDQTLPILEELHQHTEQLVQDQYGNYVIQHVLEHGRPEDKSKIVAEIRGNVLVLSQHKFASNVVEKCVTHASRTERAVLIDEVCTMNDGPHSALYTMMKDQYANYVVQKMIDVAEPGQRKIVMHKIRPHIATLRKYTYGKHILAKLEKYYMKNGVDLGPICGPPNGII
inactive: [1] 0.007 | [2] -0.02 | [3] -0.007 | [4] 0.071 | [5] 0.008 | [6] -0.055 | [7] 0.007 | [8] 0.007 | [9] -0.03 | [10] 0.01 | [11] -0.062 | [12] 0.006 | [13] -0.047 | [14] -0.066 | [15] -0.044 | [16] -0.014 | [17] 0.01 | [18] 0 | [19] -0.015 | [20] 0.007

PBX2 (UniProt P40425)
UniProt P40425, sequence (P40425 whole entry, looked up): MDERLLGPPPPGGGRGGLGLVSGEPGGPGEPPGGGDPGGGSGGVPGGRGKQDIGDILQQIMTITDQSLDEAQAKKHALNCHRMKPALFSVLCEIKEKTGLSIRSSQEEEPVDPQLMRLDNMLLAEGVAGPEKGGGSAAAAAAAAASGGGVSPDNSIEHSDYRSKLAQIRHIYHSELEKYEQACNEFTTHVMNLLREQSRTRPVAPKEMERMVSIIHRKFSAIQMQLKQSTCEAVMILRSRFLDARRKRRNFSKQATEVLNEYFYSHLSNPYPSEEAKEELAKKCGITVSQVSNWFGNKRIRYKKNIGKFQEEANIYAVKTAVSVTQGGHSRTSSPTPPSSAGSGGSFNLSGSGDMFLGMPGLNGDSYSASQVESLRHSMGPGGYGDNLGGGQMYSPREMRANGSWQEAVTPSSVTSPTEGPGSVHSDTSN
inactive: [1] -0.001 | [2] -0.14 | [3] 0.026 | [4] -0.051 | [5] 0.018 | [7] 0.062 | [8] 0.095 | [9] 0.119 | [10] -0.102 | [11] 0.019 | [12] 0.042 | [13] -0.057 | [14] -0.071 | [15] -0.202 | [16] -0.034 | [17] 0.013 | [18] -0.091 | [19] -0.116 | [20] 0.027
active: [6] -0.632
